Most compounds without a hit are left out; they make up all but 1.1% or so of the library.
SARS PLpro yeast: inhibitors of SARS-CoV papain-like protease in yeast | S. cerevisiae expressing SARS-CoV PLpro, growth rescue | Potency, µM (series often up to 32.9 µM), actives largely listed as activators | actives 0.19% (n = 330,000) | AID 485353; calls by dose curve; note: nearly all actives have a fitted effect of over 55% in size
AmpC no deterg: blocks E. coli AmpC beta-lactamase in detergent-free assay. P00811. AmpC nitrocefin hydrolysis, absorbance 480 nm, 0.0001% Triton. Potency, µM (doses to about 57.1 µM), actives largely listed as inhibitors. actives 0.52% (n = 330,000). AID 485341; note: nearly all actives have a fitted effect of over 20% in size
Target sequence (P00811 whole entry, looked up): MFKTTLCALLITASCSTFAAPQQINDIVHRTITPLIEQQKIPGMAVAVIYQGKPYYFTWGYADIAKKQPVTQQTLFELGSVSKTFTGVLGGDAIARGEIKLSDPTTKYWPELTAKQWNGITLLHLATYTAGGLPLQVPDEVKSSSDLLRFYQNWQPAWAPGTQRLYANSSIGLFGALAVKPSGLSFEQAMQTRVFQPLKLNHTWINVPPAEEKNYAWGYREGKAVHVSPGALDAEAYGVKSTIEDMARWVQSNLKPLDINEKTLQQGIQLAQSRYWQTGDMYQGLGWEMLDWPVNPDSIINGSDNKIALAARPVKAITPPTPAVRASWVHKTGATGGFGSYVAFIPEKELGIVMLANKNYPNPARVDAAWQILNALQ
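20 mM phosphate pH 7.0 + 0.01% (detergent screen) or 0.0001% Triton X-100; 5.3 nM AmpC reagent; cpd preinc 15 min RT; nitrocefin (800 uM stock) to start; A480 q20 s × 4 min; Activity was normalised to no-enzyme and no-compound control wells.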
Giardia FBPA inh: inhibitors of Giardia lamblia fructose-1,6-bisphosphate aldolase; purified Giardia FBPA; Potency, µM (series often up to 59.6 µM), usual class: inhibitors; actives 0.71% (n = 290,000); AID 2451; note: nearly all actives have a fitted effect of over 55% in size
Target sequence (A8B2U2 whole entry, looked up): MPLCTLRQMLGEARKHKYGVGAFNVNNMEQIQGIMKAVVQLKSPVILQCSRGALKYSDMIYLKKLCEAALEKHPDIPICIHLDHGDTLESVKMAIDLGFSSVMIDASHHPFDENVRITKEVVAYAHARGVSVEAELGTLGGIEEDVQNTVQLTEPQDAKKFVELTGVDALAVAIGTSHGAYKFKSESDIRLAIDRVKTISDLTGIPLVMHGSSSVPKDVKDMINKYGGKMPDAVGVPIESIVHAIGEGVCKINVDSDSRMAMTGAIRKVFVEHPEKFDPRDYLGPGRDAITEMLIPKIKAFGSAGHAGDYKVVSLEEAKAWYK
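Giardia FBPA (40 nM reagent) was preincubated 10 min at RT with compound (up to 57.5 uM final), then substrate plus GAPDH/TPI/NAD/arsenate coupling system with diaphorase/resazurin was added; resorufin fluorescence (525/598 nm) was read after 20 min.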
AmpC detergent: inhibitors of E. coli AmpC beta-lactamase with detergent; AmpC hydrolysis of nitrocefin, absorbance 480 nm, 0.01% Triton; Potency, µM (doses to about 114 µM), hits mostly inhibitors; AID 485294; actives 0.041% (n = 370,000); P00811; note: nearly all actives have a fitted effect of over 25% in size
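AmpC (5.3 nM in the dispensed reagent) in 20 mM phosphate pH 7.0 with 0.01% (detergent screen) or 0.0001% Triton X-100 was preincubated with compounds for 15 min at room temperature. Nitrocefin was then added from an 800 uM solution, and hydrolysis was followed at 480 nm.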
Of the large screens only hits and unclear results are named; the others gave an inactive call. Unless noted, calls come from the whole dose curve; as a rule, active = well fitted curve in the direction sought with a large enough effect; inconclusive = small, poorly fitted or top-dose-only effect, or another doubt; inactive = no such curve, though single readings can be large; an effect the other way counts as inactive or inconclusive.

Cc1ccc(C)c(Cn2c(=O)n(-c3ccc(CC(=O)NCc4ccco4)cc3)c(=O)c3sccc32)c1	AmpC no deterg 11µM, AmpC detergent inconclusive
CC(C)C[C@H](NC(=O)[C@H](CCCCN)NC(=O)CNC(=O)[C@H](CC(C)C)NC(=O)[C@@H](N)C(C)C)C(=O)N[C@@H](CO)C(=O)N[C@@H](CCC(N)=O)C(=O)N[C@@H](CCC(=O)O)C(=O)N[C@@H](CC(C)C)C(=O)N[C@@H](Cc1cnc[nH]1)C(=O)N[C@@H](CCCCN)C(=O)N[C@@H](CC(C)C)C(=O)N[C@@H](CCC(N)=O)C(=O)N[C@H](C(=O)N[C@@H](Cc1ccc(O)cc1)C(=O)N1CCC[C@H]1C(=O)N[C@@H](CCCNC(=N)N)C(=O)N[C@H](C(=O)N[C@@H](CC(N)=O)C(=O)N[C@H](C(=O)NCC(=O)N[C@@H](CO)C(=O)NCC(=O)N[C@H](C(=O)N1CCC[C@H]1C(N)=O)[C@@H](C)O)[C@@H](C)O)[C@@H](C)O)[C@@H](C)O	none (no result: SARS PLpro yeast, AmpC no deterg, AmpC detergent)
COc1ccccc1-c1nnc2n1N=C(c1c(OC)cccc1OC)CS2	none (no result: SARS PLpro yeast, AmpC no deterg, AmpC detergent)
O=C(NC1CCCCC1)c1cc2ccccc2cc1O	AmpC no deterg 20µM, Giardia FBPA inh inconclusive
CS(=O)(=O)N(CC(=O)Nc1ccc2c(c1)OCO2)Cc1ccc(Cl)cc1	AmpC no deterg 0.282µM
CCCCc1nc2c(c3c1C[C@H](C)OC3)CN(C(=O)C1CC1)CC2	none (no result: SARS PLpro yeast, AmpC no deterg, AmpC detergent)
Cc1cc(C)nc(/N=C2\NC(=O)CC(C(=O)O)N2c2ccc(Cl)cc2)n1 (configuration not stated)	AmpC no deterg 8.9µM, AmpC detergent inconclusive
COc1ccc(OC)c(S(=O)(=O)N2CCN(c3ccccc3)CC2)c1	AmpC detergent inconclusive
CCCCC1=CC2=CC(=O)C(C)(OC(=O)CC)C(=O)C2=CN1CCCN(CC)CC (configuration not stated)	none (no result: SARS PLpro yeast, AmpC no deterg, AmpC detergent)
COC(=O)c1ccc(NC(=S)Nc2ccccc2)cc1	none
COC(=O)c1ccc(CSc2nc3ccc(Cl)cc3[nH]2)o1	none
CC(=O)Oc1ccccc1C(=O)O	none (no result: SARS PLpro yeast, AmpC no deterg, AmpC detergent)
O=[N+]([O-])c1cccc(-c2ccc(/C=N/NC(=S)NCc3ccco3)o2)c1	AmpC no deterg 8.91µM
O=C(Nc1ccc(F)cc1)Nc1ccc(N2CCOCC2)c2nonc12	none
Nc1ccc2oc(=O)ccc2c1I	none (no result: SARS PLpro yeast, AmpC no deterg, AmpC detergent)
COc1ccc(OC)c(S(=O)(=O)ON2C(=O)c3ccccc3C2=O)c1	AmpC no deterg inconclusive, AmpC detergent 40µM
Cc1ccc(C)c(N2CCN(CCCNC(=O)Cn3cc4c(n3)CCC(C)C4)CC2)c1 (configuration not stated)	AmpC no deterg 35.5µM, AmpC detergent inconclusive
CCCOc1ccc(C(=O)NNC(=S)NC(=O)c2ccccc2)cc1	Giardia FBPA inh inconclusive
CC(=O)Cn1cnc2c(sc3nc(C)cc(C)c32)c1=O	none
C/C(=C\C(=S)Nc1ccccc1)Nc1cccc2ccccc12	Giardia FBPA inh inconclusive
O=C(c1ccco1)N1CCN(/C(=N/S(=O)(=O)c2cccs2)c2ccccc2Cl)CC1	AmpC no deterg 7.08µM
COc1cc(/C=C/C(=O)OCC(=O)NC(=O)NC23CC4CC(CC(C4)C2)C3)ccc1OCC#N	AmpC no deterg 8.91µM
CCOC(=O)c1ccc(COC(=O)c2ccc3c(c2)-c2ccccc2C3=O)cc1	SARS PLpro yeast inconclusive
S=C(Nc1ccc(Oc2ccccc2)cc1)NC1CCCCCC1	none
COc1ccc2c(c1)CCc1cn3nc(C)cc3nc1-2	Giardia FBPA inh 17.7µM
C[C@H]1Cc2c(-c3ccccc3)nc3c(c2CO1)CN(C(=O)c1cccnc1)CC3	none (no result: SARS PLpro yeast, AmpC no deterg, AmpC detergent)
CCOC(=O)c1ccc(NC(=O)CN2C(=O)c3cccnc3Sc3ccccc32)cc1	none (no result: SARS PLpro yeast, AmpC no deterg, Giardia FBPA inh)
CCCCc1cc2c(cn1)C(=O)C(C)(OC(C)=O)C(=O)C2 (configuration not stated)	none (no result: SARS PLpro yeast, AmpC no deterg, AmpC detergent)
CCCNC(=O)N1N=C(c2ccc(N)cc2)c2cc3c(cc2C1C)OCO3 (configuration not stated)	none (no result: SARS PLpro yeast, AmpC no deterg, AmpC detergent)
CN(c1ccccc1)S(=O)(=O)c1cccc(NC(=O)COC(=O)C2CCCCC2)c1	AmpC no deterg 3.55µM
COc1ccc2c(c1)C1=C(CC2)C(c2ccc(C)cc2)NC(=S)N1 (configuration not stated)	none
CC(C)(C)C1=CC(=O)C(=O)C(C(C)(C)C)=C1	Giardia FBPA inh 7.1µM
COCCNC(=S)N/N=C/c1ccc(-c2ccc([N+](=O)[O-])cc2)o1	Giardia FBPA inh inconclusive
Nc1ccc(N2CCOCC2)c2nonc12	Giardia FBPA inh 2.81µM
CCOC(=O)c1c(C)nc2c(c1-c1cc(OC)ccc1OC)C(=O)c1ccccc1-2	none
Cc1csc2nc(-c3cccc(NC(=O)C(C)C)c3)cn12	none (no result: SARS PLpro yeast, AmpC no deterg, Giardia FBPA inh)
S=C(Nc1ccc(Oc2ccc(NC(=S)NC3CCCCC3)cc2)cc1)NC1CCCCC1	SARS PLpro yeast 11µM
COc1ccc(CCN2CCC[C@H](CN3CCc4cc(OC)c(OC)cc4CC3=O)C2)cc1OC	none (no result: SARS PLpro yeast, AmpC no deterg, AmpC detergent)
COC(=O)C1=C(C(=O)OC)[C@@H]2N(C)c3ccccc3[C@@]23C[C@@H](C(=O)OC)N(S(=O)(=O)c2ccc(OC)cc2)C3=N1	none (no result: SARS PLpro yeast, AmpC no deterg, AmpC detergent)
Cc1cc(C)c2c(=O)n(CC(=O)N3CCC(N4CCCCC4)CC3)sc2n1	AmpC no deterg 20µM, AmpC detergent 56µM
O=C(CSc1nc(=O)[nH]c2c1CCCC2)NCc1ccc(Cl)cc1	none (no result: SARS PLpro yeast, AmpC no deterg, Giardia FBPA inh)
CCCc1cc2c(c(=O)o1)C(O)C1OC1C2=O (configuration not stated)	none (no result: SARS PLpro yeast, AmpC no deterg, AmpC detergent)
COC(=O)C1(C(F)(F)F)N=C2Sc3ccccc3N2C(N2CCOCC2)=N1 (configuration not stated)	AmpC no deterg 0.316µM
CSCC[C@H](NC(=O)[C@H](Cc1ccccc1)NC(=O)[C@H](Cc1cnc[nH]1)NC(=O)CNC(=O)[C@@H](NC(=O)[C@H](C)NC(=O)[C@H](Cc1c[nH]c2ccccc12)NC(=O)[C@H](CC(C)C)NC(=O)[C@H](CC(N)=O)NC(=O)CN)[C@@H](C)O)C(N)=O	none (no result: SARS PLpro yeast, AmpC no deterg, AmpC detergent)
O=C(CSCc1ccccc1Cl)NN=C1CCCCCC1	AmpC no deterg 0.224µM
CC(C)Cn1c2c(c(O)c(C(=O)Nc3ncccc3O)c1=O)CCCC2	Giardia FBPA inh 7.92µM
O=C(N/N=C/c1cn(Cc2cccc(F)c2)c2ccccc12)c1cc(O)cc(O)c1	AmpC no deterg 12.6µM, AmpC detergent inconclusive
CN(C)c1cccc(C(=O)OCc2cc(=O)oc3cc(O)ccc23)c1	AmpC no deterg 17.8µM
CC(=O)Nc1ccn(C2OC(C(COC(C)=O)NC(=O)C(C)NC(=O)OC(C)(C)C)C(OC(C)=O)C2OC(C)=O)c(=O)n1 (configuration not stated)	none (no result: SARS PLpro yeast, AmpC no deterg, AmpC detergent)
CCCCNC(=S)N/N=C/c1cc(C)ccc1C	SARS PLpro yeast inconclusive
COC(=O)c1ccc(NC(=S)Nc2ccc3ccccc3c2)cc1	AmpC no deterg 0.25µM
N#CCC(=O)Nc1ccc(C(=O)NCc2cccc(Cl)c2)cc1	AmpC no deterg 17.8µM
CCOC(=O)c1c(-c2ccc(C)cc2)csc1NC(=O)/C(C#N)=C/c1ccc(O)c(OC)c1	AmpC no deterg 8.9µM
CCCCNC(=S)N/N=C/c1ccccc1F	SARS PLpro yeast 13µM

Bioassay records as filed in PubChem BioAssay.
